Results from PubChem BioAssay (EPA / NIEHS).
Several values for one entry are separate records, joined by “and”; a condition that tells them apart may be missing. Identical values can stand only once. Results filed as inconclusive are left out. Where a structure was tested more than once in an assay, its records may differ in their call. Activity calls are given as the source filed them. The calls were made as follows, unless noted: active = hit-call score of the fitted dose curve at least 0.9, where 1 is the maximum; inconclusive = response in the unintended direction; inactive = score below 0.9.

Legend:
[1] = read-out: UDP glucuronosyltransferase (UGT1A6), UGT1A6 (gene 54578); test: LTEA_HepaRG_UGT1A6: Life Technologies and Expression Analysis (LTEA) Assay for UDP glucuronosyltransferase (UGT1A6) using HepaRG (AID 2283539; active = hit-call score of the fitted dose curve at least 0.9, where 1 is the maximum; inactive = score below 0.9); settings: mRNA level, 48 h; actives raise or lower the signal
Procedure, shortened: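 HepaRG, 48 h post-plating switch to serum-free induction medium; chemical 48 h, 100 uM top, half-log x8, duplicate, 0.5% DMSO. Phenobarbital 1mM induction control. UGT1A6 mRNA by TaqMan qRT-PCR; gain/loss fit vs DMSO.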

[2] = read-out: X-box binding protein 1 (XBP1), XBP1 (gene 7494); test: LTEA_HepaRG_XBP1: Life Technologies and Expression Analysis (LTEA) Assay for X-box binding protein 1 (XBP1) using HepaRG (AID 2283540; active = hit-call score of the fitted dose curve at least 0.9, where 1 is the maximum; inactive = score below 0.9); settings: mRNA level, 48 h; actives raise or lower the signal
Procedure, shortened: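 Transcript levels of XBP1, measured by qRT-PCR and normalised to three housekeeping genes, were fitted bidirectionally relative to 0.5% DMSO controls. Human HepaRG cells received eight-point half-log dilutions from 100 uM for 48 h.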

[3] = LTEA_HepaRG_LDH_cytotoxicity: Cytotoxicity Assessment in the Life Technologies and Expression Analysis (LTEA) Assay (AID 2283563);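 as to AC50: LDH activity released into spent culture medium as a marker of cell death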
Procedure, shortened: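 Cells were thawed and plated for 48 h. Medium was then replaced with serum-free induction medium. Chemicals (8 half-log points, maximum 100 uM, 0.5% DMSO) were added in duplicate for 48 h, after which spent medium was assayed for LDH.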

[4] = ATG_XTT_Cytotoxicity: Cytotoxicity Assessment in the Attagene TRANS-FACTORIAL HepG2 Assay (AID 2283584)
Procedure, shortened: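 Cells: human HepG2, transiently transfected with MRTU reporter constructs. Exposure 24 h. Readout: XTT, cell number. Baseline/neg ctrl DMSO; loss-of-signal scored.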

[5] = TOX21_p53_BLA_p2_viability: Viability Assessment in the Tox21 HCT-116 p53 Agonism Beta-lactamase Assay, Phase 2 (AID 2283591);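 also: compound exposure lasted 16 h at 37 °C; actives lower the ATP signal meaning cytotoxicity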
Procedure, shortened: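 Cytotoxicity readout: CellTiter-Glo ATP luminescence, 30 min at room temperature, after the beta-lactamase read. Cells were HCT116 exposed 16 h at 37C to compounds pin-transferred at 217-fold dilution from DMSO stocks.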

[6] = target: Cellular tumor antigen p53 (Homo sapiens) (UniProt P04637); test: TOX21_p53_BLA_p2_ratio: Tox21 HCT-116 p53 Agonism Beta-lactamase Assay, Ratio, Phase 2 (AID 2283592)
Chain of Cellular tumor antigen p53 (Homo sapiens) (P04637 whole entry, looked up): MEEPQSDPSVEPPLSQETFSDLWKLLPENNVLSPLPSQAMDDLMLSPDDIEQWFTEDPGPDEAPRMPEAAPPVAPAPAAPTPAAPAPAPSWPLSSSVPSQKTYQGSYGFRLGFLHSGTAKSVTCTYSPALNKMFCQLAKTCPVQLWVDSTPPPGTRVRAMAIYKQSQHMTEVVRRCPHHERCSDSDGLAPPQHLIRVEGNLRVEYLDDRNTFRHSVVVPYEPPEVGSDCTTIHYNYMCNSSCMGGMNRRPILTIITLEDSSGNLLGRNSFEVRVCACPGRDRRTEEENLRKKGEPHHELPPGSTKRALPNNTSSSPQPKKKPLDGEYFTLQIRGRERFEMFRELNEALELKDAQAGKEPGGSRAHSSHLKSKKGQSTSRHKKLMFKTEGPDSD
Procedure, shortened: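 Plated HCT116 p53-bla cells (4000/well) received compound after 5 h, then 16 h at 37C/5% CO2. CCF4-AM added, 2 h RT. Ratio of 460 to 530 nm emission taken as the p53 reporter signal.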

[7] = TOX21_p53_BLA_p3_viability: Viability Assessment in the Tox21 HCT-116 p53 Agonism Beta-lactamase Assay, Phase 3 (AID 2283593);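 also: cells exposed to compound for 16 h before reading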
Procedure, shortened: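 Cellular ATP was quantified by CellTiter-Glo luminescence, read after 30 min at room temperature. Beforehand, HCT116 cells (4000/well) received compound 5 h post-seeding, 217-fold diluted from DMSO, then incubated 16 h at 37C.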

[8] = target: Cellular tumor antigen p53 (Homo sapiens) (UniProt P04637); test: TOX21_p53_BLA_p3_ratio: Tox21 HCT-116 p53 Agonism Beta-lactamase Assay, Ratio, Phase 3 (AID 2283596)
Procedure, shortened: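 Cells were seeded at 4000/well, rested 5 h at 37C, then dosed with DMSO compound solutions (217-fold dilution) for 16 h. CCF4-AM substrate was loaded for 2 h at room temperature, and the 460/530 nm emission ratio was fitted for gain of signal versus DMSO.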

[9] = TOX21_p53_BLA_p4_viability: Viability Assessment in the Tox21 HCT-116 p53 Agonism Beta-lactamase Assay, Phase 4 (AID 2283597);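 also: hits lower the luminescence signal meaning cytotoxicity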
Procedure, shortened: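 Readout: ATP luminescence (CellTiter-Glo), measured 30 min after reagent addition at RT. The reagent followed a 2 h CCF4-AM incubation, and the cells had been exposed to compound for 16 h at 37C.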

[10] = target: Cellular tumor antigen p53 (Homo sapiens) (UniProt P04637); test: TOX21_p53_BLA_p5_ratio: Tox21 HCT-116 p53 Agonism Beta-lactamase Assay, Ratio, Phase 5 (AID 2283599)
Procedure, shortened: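 Beta-lactamase reporter ratio (blue 460 nm over green 530 nm, 405 nm excitation) after 2 h CCF4-AM loading, in HCT-116 cells exposed 16 h at 37 C to compounds pinned at 217-fold dilution. Increases relative to DMSO baseline scored.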

[11] = TOX21_p53_BLA_p5_viability: Viability Assessment in the Tox21 HCT-116 p53 Agonism Beta-lactamase Assay, Phase 5 (AID 2283600)
Procedure, shortened: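 Workflow: seed 4000 cells per well, wait 5 h, add compounds (DMSO, 217-fold dilution), incubate 16 h, load CCF4-AM 2 h, add CellTiter-Glo, read luminescence after 30 min.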

[12] = target: Cellular tumor antigen p53 (Homo sapiens) (UniProt P04637); test: TOX21_p53_BLA_p4_ratio: Tox21 HCT-116 p53 Agonism Beta-lactamase Assay, Ratio, Phase 4 (AID 2283601)
Procedure, shortened: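 Signal is the blue/green (460nm/530nm) ratio of cleaved versus uncleaved CCF4-AM substrate, read after 2 h substrate loading. Cells were HCT116 carrying the p53-responsive beta-lactamase reporter, dosed 16 h at 37C, 5% CO2; CellTiter-Glo measured in parallel.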

[13] = Tanguay_ZF_120hpf_MORT_legacy: (Legacy) Oregon State University Tanguay Lab 120 Hour Post-fertilization zebrafish Assay for Mortality (AID 2283633);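 as to AC50: fitted as increase in binary mortality versus DMSO negative control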
Procedure, shortened: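 5D WT zebrafish, chorion removed 4 hpf; 1 embryo/well from 6 hpf; static exposure to 120 hpf, 28C, dark, sealed. Final DMSO 0.64%. Readout: binary mortality, brightfield, 24 + 120 hpf; DMSO as negative control.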

[14] = Tanguay_ZF_120hpf_YSE_legacy: (Legacy) Oregon State University Tanguay Lab 120 Hour Post-fertilization zebrafish Assay for Yolk Sac Edema (AID 2283634)
Procedure, shortened: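 Dechorionate (pronase, 4 hpf) → place one 6 hpf embryo per well → static compound exposure, sealed and foil-covered, 28C, to 120 hpf → record yolk sac edema as present or absent. Final DMSO 0.64%.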

[15] = Tanguay_ZF_120hpf_AXIS_legacy: (Legacy) Oregon State University Tanguay Lab 120 Hour Post-fertilization zebrafish Assay for Body Axis Malformation (AID 2283635)
Procedure, shortened: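 Chorion is removed with pronase at 4 hpf, then single 6 hpf embryos are dosed (final DMSO 0.64%) and held statically at 28C in sealed, foil-covered plates. At 120 hpf body axis malformation is recorded as present or absent.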

[16] = Tanguay_ZF_120hpf_EYE_legacy: (Legacy) Oregon State University Tanguay Lab 120 Hour Post-fertilization zebrafish Assay for Eye Malformation (AID 2283636);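 also: binary presence or absence of eye malformation scored by brightfield in 120 hpf larvae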
Procedure, shortened: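 Binary brightfield scoring of eye defects at 120 hpf after static exposure from 6 hpf of single pronase-dechorionated wild-type embryos (28C, 0.64% DMSO). Non-mortality endpoints omitted where embryos died; fit vs DMSO.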

[17] = Tanguay_ZF_120hpf_SNOU_legacy: (Legacy) Oregon State University Tanguay Lab 120 Hour Post-fertilization zebrafish Assay for Snout Malformation (AID 2283637)
Procedure, shortened: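 Binary snout-malformation call at 120 hpf in wild-type 5D embryos, chorion removed by pronase, under static exposure from 6 hpf at 28C (0.64% DMSO). Embryos dying by 24 or 120 hpf excluded.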

[18] = Tanguay_ZF_120hpf_JAW_legacy: (Legacy) Oregon State University Tanguay Lab 120 Hour Post-fertilization zebrafish Assay for Jaw Malformation (AID 2283638)
Procedure, shortened: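 Steps: dechorionate 4 hpf embryos (pronase); plate 1/well at 6 hpf; add test chemical, 0.64% DMSO final; seal, cover, hold at 28C statically to 120 hpf; score jaw defect presence/absence microscopically. Dead embryos not scored.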

[19] = Tanguay_ZF_120hpf_OTIC_legacy: (Legacy) Oregon State University Tanguay Lab 120 Hour Post-fertilization zebrafish Assay for Otic Vesicle Malformation (AID 2283639)
Procedure, shortened: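 Statically exposed wild-type 5D zebrafish embryos, kept sealed and dark at 28C through 120 hours post fertilization, were examined by brightfield microscopy for otic vesicle defects. Responses were recorded as present or absent and analysed relative to DMSO.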

[20] = Tanguay_ZF_120hpf_PE_legacy: (Legacy) Oregon State University Tanguay Lab 120 Hour Post-fertilization zebrafish Assay for Pericardial Edema (AID 2283640)
Procedure, shortened: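 Embryos from wild-type 5D adults were staged, then dosed in 0.64% DMSO. They were kept sealed in the dark at 28C until 120 hpf. Pericardial edema was then recorded as present or absent.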

Measured: AC50

Cn1c(=O)c2c(ncn2C)n(C)c1=O
inactive: [1] | [2] | [3] | [4] | [5] | [6] | [7] | [8] | [9] | [10] | [11] | [12] | [13] | [14] | [15] | [16] | [17] | [18] | [19] | [20]

CC1(C)C(=O)N(Br)C(=O)N1Br
inactive: [1] | [2] | [3] | [4] | [9] | [10] | [11] | [12] | [13] | [14] | [15] | [16] | [17] | [18] | [20]

CCCCCCc1ccc(O)cc1O
inactive: [1] | [2] | [4] | [6] | [9] | [10] | [11] | [16] | [17] | [18] | [19] | [20]
active: [3] 77.7 µM | [5] 69.2 µM and 73.3 µM | [6] 53.5 µM and 42.9 µM | [9] 69.2 µM and 73 µM | [10] 78.1 µM and 68.4 µM | [11] 74.9 µM | [12] 51.2 µM and 63.3 µM and 39.6 µM | [13] 25.9 µM

O=c1n(CC2CO2)c(=O)n(CC2CO2)c(=O)n1CC1CO1 (configuration not stated)
inactive: [1] | [2] | [3] | [4] | [9] | [11] | [13] | [15] | [16] | [17] | [18] | [19] | [20]
active: [6] 19.6 µM and 9.81 µM and 20.5 µM | [9] 51.2 µM | [10] 32.2 µM and 10.7 µM and 22.6 µM | [12] 33.7 µM and 32.1 µM and 23.5 µM

COC(=O)c1ccccc1O
inactive: [2] | [3] | [4] | [5] | [6] | [9] | [11] | [12] | [13] | [14] | [15] | [16] | [17] | [18] | [19] | [20]

CC(C)CCCCCCCOC(=O)CCCCC(=O)OCCCCCCCC(C)C
inactive: [2] | [3] | [4] | [6] | [8] | [12] | [13] | [14] | [15] | [16] | [17] | [18] | [19] | [20]

CCCCCCCCCCCCc1ccccc1
inactive: [2] | [3] | [4] | [5] | [6] | [7] | [10] | [12] | [13] | [15] | [16] | [17] | [18] | [19] | [20]
